Compounds with a hit are over-represented: about 3.1% of the library has one in this group of screens.
ARNT-TACC3 inh: disrupts binding between human ARNT and TACC3; AlphaScreen His-ARNT PAS-B/GST-TACC3 binding, luminescence; TACC3 fragment carries E629A point mutation; inhibition, % at 9.99 µM; 0.66% of 390,000 active;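 active = mean inhibition of replicates at least 50% and at least half of replicates each reaching 50%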
HSF1 inhib: HSF1 inhibition | activity change, negative = inhibition, % at 7.5 µM (by protocol) | NIH3T3-HGL HSE-luciferase, MG132-induced, luminescence 8 h; active compounds read low | 0.77% of 300,000 active;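 active = more than half of replicate wells show activity change below -50%, luminescence cut by over half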;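 also: luciferase reports HSF-1 transcriptional activity via heat shock element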
HSP90 inh: blocks HSP90-mediated luciferase refolding in reticulocyte lysate | 0.91% of 290,000 active | inhibition, % at 5.6 µM | AID 1789 | Rabbit reticulocyte lysate, luciferase refolding luminescence, 3 h;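 active = inhibition above the screen-wide mean plus 3 SD, computed separately per campaign, cut at about 16% in these data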;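 also: inhibitors lower the luminescence because luciferase stays unfolded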
HSF-1 act: increases HSF-1 driven luciferase reporter signal. AID 504408. NIH3T3-HGL HSF-1 luciferase reporter, MG132, 8 h; 100% = twice DMSO control signal. activation, % at 9 µM. 1.7% of 300,000 active;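 active = mean replicate activation of at least 50% with a set share of replicates each reaching 50%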
HIF act: HIF pathway transcriptional activation | U2OS HRE-luciferase reporter, luminescence; normalized: DMSO 0%, desferrioxamine 100% | activation, % at 7.5 µM (by protocol) | 0.32% of 300,000 active | AID 1910;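 active = mean activation of at least 10% of the iron chelator positive control signal, with at least half of replicates also reaching 10%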
Hits are given with their value; - = inactive; . = no result shown.

SMILES	ARNT-TACC3 inh	HSF1 inhib	HSP90 inh	HSF-1 act	HIF act
C/C(=N\NS(=O)(=O)c1ccccc1)c1ccc2c(c1)OCCO2	-	-56.3	-	-	-
O=C(N[C@H]1CC[C@@H](CCn2cc(C3CCCCC3)nn2)O[C@@H]1CO)c1cccnc1	-	.	.	.	.
O=C(Nc1cccc(Cl)c1N1CCCCC1)c1ccc2c(c1)OCCO2	-	-	-	-	-
O=C(NCCCN1CCOCC1)C(=O)c1c[nH]c2ccccc12	-	-	-	-	-
COc1ccc(S(=O)(=O)Nc2ccc3c(c2)C(=O)N([C@@H](C)CO)C[C@H](C)[C@H](CN(C)S(=O)(=O)c2ccc(C)cc2)O3)cc1	-	.	.	.	.
COc1cc(OC)c(C(=O)OCC(=O)c2cc(C)n(CC3CCCO3)c2C)cc1OC (configuration not stated)	-	-	-	-	-
CCOc1cc(/C=N/NC(=O)CN2CCCCC2)ccc1OCc1ccc(Cl)cc1	-	-	-	58.2	-
COC(=O)[C@H]1[C@H](CO)[C@H]2Cn3c(ccc(-c4ccccc4)c3=O)[C@H]2N1CCc1ccccc1	-	.	.	.	.
O=C(CSc1ccc(Cl)cc1)N1CCN(c2c(Cl)cccc2[N+](=O)[O-])CC1	.	-	-	70	-
O=C(N[C@H]1CC[C@H](CCn2cc(C3CCCCC3)nn2)O[C@@H]1CO)c1cccnc1	-	.	.	.	.
COC(=O)C[C@H]1CC[C@@H](NS(=O)(=O)c2ccc(OC)cc2)[C@@H](CO)O1	-	.	.	.	.
CN1CCN(Cc2cccc(Oc3ccccc3)c2)CC1	-	-	-	-	-
CSCC[C@H](NC(=O)[C@@H]1Cc2ccccc2CN1)C(=O)Nc1ccc2c(c1)OCCO2	-	-52	-	-	-
CSc1nnc(-c2cc3c(s2)-c2ccccc2CC3)o1	-	-	-	-	-
Cc1csc(NC(=O)/C=C/c2ccco2)n1	-	-	-	57	-
CC1(C)CC(=O)C=C(Nc2ccc(Br)cc2F)C1	-	-64	-	-	-
Cc1ccc(S(=O)(=O)c2c(N)n(-c3ccccc3)c3nc4ccccc4nc23)cc1	-	-	-	66	-
O=C(COc1ccccc1C(=O)O)Nc1ccc(SC(F)F)cc1	-	-86	-	-	-
C=CCSc1nnc(-c2cc3c(-c4ccccc4)nn(C)c3s2)n1C	48	-	-	-	-
C[C@@H]1CCCCO[C@@H](CN(C)C(=O)Nc2ccc(F)cc2)[C@@H](C)CN([C@H](C)CO)C(=O)c2cc(NC(=O)Nc3ccc(F)cc3)ccc2O1	-	.	.	.	.
O=C(Nc1ccc(Nc2ccccc2)cc1)c1ccco1	-	-	-	66.6	-
CCCCNC(=O)CSc1nc(Cc2ccccc2)nc2ccccc12	-	-	-	52	-
CC1CCCC(C)N1C(=O)CSc1ccc(-c2ccc3c(c2)OCCO3)nn1 (configuration not stated)	-	-88	-	-	-
CCC(=O)N1CCc2cc(S(=O)(=O)NCCC(=O)N3CCN(c4cccc(OC)c4)CC3)ccc21	.	-	-	-	30
CNC[C@H]1Oc2ccc(N(C)C)cc2CC(=O)N([C@@H](C)CO)C[C@H]1C	-	.	.	.	.
SMILES	ARNT-TACC3 inh	HSF1 inhib	HSP90 inh	HSF-1 act	HIF act
CO[C@@H]1CN(C)C(=O)c2cc(NC(=O)c3nc4ccccc4s3)ccc2OC[C@@H](C)N(Cc2cncnc2)C[C@H]1C	-	.	.	.	.
COc1ccc(NC(=O)N[C@@H]2CC[C@H](CCn3cc(-c4ccc(OC)cc4)nn3)O[C@H]2CO)cc1	-	.	.	.	.
O=C1c2cccnc2Oc2ccc(Cl)cc2N1Cc1ccc(F)cc1	-	-79.1	-	-	-
Cc1cc(C(=O)CN2C(=O)NC3(CCCCC3)C2=O)c(C)n1Cc1ccco1	-	-	-	89.2	-
C[C@@H]1CN([C@H](C)CO)C(=O)c2cc(NC(=O)Nc3ccc4c(c3)OCO4)ccc2O[C@@H]1CN(C)S(=O)(=O)c1ccccc1	-	.	.	.	.
Cc1ccc(-c2nc(NC(=O)c3nn(C)cc3[N+](=O)[O-])sc2C)cc1C	-	-83.9	-	-	-
CNCCCNC(=O)c1ccc(/C=N/O)nc1	61	-	-	-	-
CCS(=O)(=O)N[C@H]1CC[C@H](CC(=O)N2CCCCC2)O[C@H]1CO	-	.	.	.	.
C[C@H]1CCCCO[C@@H](CN(C)Cc2ccc3c(c2)OCO3)[C@@H](C)CN([C@@H](C)CO)C(=O)c2cc(NS(=O)(=O)c3ccccc3)ccc2O1	-	.	.	.	.

Bioassay records: PubChem BioAssay, several laboratories
